# M1 agonist: agonists of M1 muscarinic receptor; 64,000 tested, 3% active; B-score at 10 µM; CHO-M1 cells, Fluo-4 calcium fluorescence, agonist mode; stronger effect = higher value; AID 626;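 active = fluorescence rise, raw or as B-score row- and column-corrected plate score, outside the 99.7% band of its plate's samples, either direction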
# Cav32 inh: blocks human Cav3.2 T-type calcium channel; O95180; Cav3.2-expressing cells, Fluo-4 calcium fluorescence FDSS; stronger effect = lower value; B-score at 10 µM; 100,000 tested, 4% active;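 active = single-dose well whose peak fluorescence ratio is a statistical outlier from its plate by either plate-standardised score or position-corrected B-score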
# M1 antagonist: antagonists of rat M1 muscarinic receptor. CHO-M1 cells, Fluo-4 calcium, ACh EC80 antagonist mode; stronger effect = lower value. B-score at 10 µM. 64,000 tested, 3.4% active;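 active = calcium fluorescence response, raw or row-and-column corrected B-score, differing from the plate sample mean either way at a set confidence level, mostly lower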
# PTK2B oligo ant: Pyk2 (human) oligomerization antagonism. Q14289. Q293 cells, Pyk2 FERM NanoBiT luminescence; stronger effect = lower value. z-score (the deposit names both 25 µM and 10 µM). 99,000 tested, 0.83% active. AID 1347419;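 active = Z-score of -3 or lower, scaled per plate to the spread of control and sample wells; inactive = z-score above -3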;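 note: negative z-score means lost luminescence so less FERM oligomerization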
# Target sequence (Q14289 whole entry, looked up): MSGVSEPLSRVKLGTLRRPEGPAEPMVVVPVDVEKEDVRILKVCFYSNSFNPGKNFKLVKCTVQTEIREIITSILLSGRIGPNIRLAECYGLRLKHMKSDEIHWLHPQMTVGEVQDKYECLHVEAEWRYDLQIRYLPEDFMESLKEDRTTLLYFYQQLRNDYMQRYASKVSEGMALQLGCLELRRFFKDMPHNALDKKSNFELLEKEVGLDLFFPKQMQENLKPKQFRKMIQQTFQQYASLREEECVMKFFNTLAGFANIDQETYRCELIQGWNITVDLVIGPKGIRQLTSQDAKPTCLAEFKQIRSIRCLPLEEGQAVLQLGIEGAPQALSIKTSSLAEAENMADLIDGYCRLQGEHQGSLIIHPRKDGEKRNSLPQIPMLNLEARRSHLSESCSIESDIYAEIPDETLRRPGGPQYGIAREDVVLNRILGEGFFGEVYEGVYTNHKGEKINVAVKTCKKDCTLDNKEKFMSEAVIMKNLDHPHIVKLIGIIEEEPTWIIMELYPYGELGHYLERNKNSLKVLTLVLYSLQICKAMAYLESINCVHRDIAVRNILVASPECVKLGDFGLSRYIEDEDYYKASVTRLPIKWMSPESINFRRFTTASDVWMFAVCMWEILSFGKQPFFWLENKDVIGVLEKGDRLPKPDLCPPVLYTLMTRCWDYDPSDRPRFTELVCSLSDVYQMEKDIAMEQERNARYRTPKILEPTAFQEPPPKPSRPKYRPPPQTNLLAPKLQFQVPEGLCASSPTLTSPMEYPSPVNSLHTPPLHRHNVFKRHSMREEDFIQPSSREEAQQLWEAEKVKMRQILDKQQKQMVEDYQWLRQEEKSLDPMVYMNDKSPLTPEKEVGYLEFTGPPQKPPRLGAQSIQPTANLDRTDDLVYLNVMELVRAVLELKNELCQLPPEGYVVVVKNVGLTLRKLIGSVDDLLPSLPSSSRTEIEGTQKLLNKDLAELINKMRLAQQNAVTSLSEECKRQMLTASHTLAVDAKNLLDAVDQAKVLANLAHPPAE
# M1 ag confirm: confirmation of rat M1 muscarinic receptor agonists; CHO-M1 cells, Fluo-4 calcium fluorescence, agonist mode; actives lie on both sides; shares compounds with M1 agonist; 1,700 tested, 19% active; fluorescence change (max-min) at 10 µM;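 active = fluorescence change differs from the solvent-only DMSO control mean at a set confidence level in both duplicate runs; inconclusive = differs from solvent-only control mean in just one of two runs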;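 note: an EC20 dose of acetylcholine follows compound addition during the same imaging run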
# M4 agonist ctr: rat M4 muscarinic agonism, M1 counter-screen | CHO M4/Gqi5 cells, Fluo-4 calcium fluorescence, agonist mode; actives lie on both sides | fluorescence change (max-min) at 10 µM | 1,700 tested, 9% active | AID 1741 | shares compounds with M1 agonist;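 active = fluorescence change differing from the plate's solvent-only control wells at 99.7% confidence in both duplicates, whether higher or lower; inconclusive = differs from solvent controls in only one of two duplicates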
# Hits are given with their value; 0 = inactive; ? = inconclusive; - = not tested or not shown. An excerpt weighted towards active compounds, which were near 7.1% of everything screened.
SMILES,M1 agonist,Cav32 inh,M1 antagonist,PTK2B oligo ant,M1 ag confirm,M4 agonist ctr
COc1ccc(C)cc1-n1nnnc1SCc1cc(=O)n2cc(C)ccc2n1,5.22,0,0,0,0,0
Cc1ccc(S(=O)(=O)N2CCN(c3nc(C)c4c(c3C#N)CC(C)(C)OC4)CC2)cc1,0,0,0,0,-,-
COc1ccc(NCc2nnc(SCC(=O)NCc3ccco3)n2-c2ccccc2OC)cc1,-,0,-,0,-,-
COCCn1c(SCC(=O)N2CCCc3ccccc32)nc2c(c1=O)SC(C)C2 (centres undefined),-,0,-,-,-,-
CCN(C(=O)c1ccc(C(C)(C)C)cc1)c1nnc(Cn2nnc3ccccc32)s1,3.19,-8.04,0,0,?,0
CCCCOc1ncnc2c1[nH]c1ccccc12,0,0,0,0,-,-
N#Cc1c(NC(=O)c2nc3ncccn3n2)sc2c1CCCCC2,-1.8,-,0,0,?,0
CCN1CCN(S(=O)(=O)c2cc(OC)c(Cl)cc2OC)CC1,-,0,-,0,-,-
CCOC(=O)c1ccccc1NC(=O)Cc1ccccc1OC,-,0,-,0,-,-
Cc1c(Nc2nc3ccccc3nc2N2CCN(c3ccccc3)CC2)c(=O)n(-c2ccccc2)n1C,3.6,0,0,0,0,0
CCc1c(C)nc(N)n2c(SCC(=O)Nc3ccccc3)nnc12,-,0,-,0,-,-
O=C(Nc1ccc2c(c1)OCCO2)C1CCN(C(=O)c2ccc(Br)cc2)CC1,0,0,0,0,-,-
CCSc1nnc(NC(=O)CSc2nccn2-c2cc(C)cc(C)c2)s1,0,0,0,-,-,-
Cc1ccnc(SCCn2c(Br)nc3c2c(=O)n(C)c(=O)n3C)n1,0,-,0,-,-,-
CCC(C(=O)OC)n1cnc2c(nnn2-c2ccc(OC)cc2)c1=O (centres undefined),4.3,0,0,0,0,0
Oc1c(/C=N/c2ncn[nH]2)ccc2ccccc12,4.9,0,0,0,0,?
CCC(c1ccccc1)c1nc(-c2cccnc2)no1 (centres undefined),-,-,-,0,-,-
O=S(=O)(Nc1cnc2ccccc2c1)N1CCCCCC1,-2.53,0,0,0,0,0
CN(C(=O)C1CCCO1)c1nnc(-c2ccccn2)s1 (centres undefined),0,0,0,0,-,-
CCSc1nncn1/N=C/c1ccc(OC)c(OC)c1,0,0,0,0,-,-
Cc1ccc(NS(=O)(=O)c2ccc(OCC(=O)Nc3cccc([N+](=O)[O-])c3)c(C)c2)cc1,-,0,-,0,-,-
CCN1CCN(c2nc(C)c3c(n2)CCCC3=O)CC1,-,0,-,0,-,-
CCCCCCOC(=O)C(C#N)c1nc2ccccc2nc1N1CCCCC1 (centres undefined),9.9,-5.3,0,0,?,0
C#CCOc1nc(OCC#C)nc(OCC#C)n1,0,0,0,0,-,-
O=C(NCc1cccc(Br)c1)C1CC(c2ccc(C(F)(F)F)cc2)=NO1 (centres undefined),-,0,-,-,-,-
SMILES,M1 agonist,Cav32 inh,M1 antagonist,PTK2B oligo ant,M1 ag confirm,M4 agonist ctr
Clc1ccc(Cn2ncc3c(N4CCOCC4)ncnc32)cc1,4.57,-,0,0,?,0
COc1ccc(OC)c(CN2CCN(C(=O)c3cccs3)CC2)c1,15,0,0,0,0,?
COc1cc2[nH]c3c(N4CCN(c5ccccn5)CC4)ncnc3c2cc1OC,8.54,-,0,0,0,0
COc1ccccc1-c1nc(C#N)c(N2CCC(Cc3ccccc3)CC2)o1,0,0,0,0,-,-
CCCCn1c(=NC(=O)c2ccco2)c(C(=O)OCC)cc2c(=O)n3ccccc3nc21,0,0,0,0,-,-
CN1CCC(NC(=O)c2cccs2)CC1,6.6,0,0,-,0,?
Cc1nnc(SCCCn2c(N3CCN(c4ccccc4)CC3)nc3c2c(=O)[nH]c(=O)n3C)s1,11,0,-2.1,0,0,?
Nc1c(C(=O)c2ccccc2)sc2snc(SCC(=O)c3ccccc3)c12,-,0,-,0,-,-
C=CCNC(=O)c1onc(CSc2ccccn2)c1C(=O)NCC=C,-,0,-,-,-,-
Cc1ccc(NC(=O)CCNS(=O)(=O)c2cc(Br)cnc2N)cc1Cl,-,-,-,0,-,-
CC(=O)Oc1ccc2cc(-c3nc4ccccc4n3C)c(=O)oc2c1,5.79,0,0,0,0,0
Cc1cc(NC(=O)c2ccc(N(C)S(=O)(=O)c3ccccc3)cc2)no1,0,0,0,0,-,-
Cc1cccc(N2CCN(C(=O)c3ccc(CS(=O)(=O)c4ccccc4C)o3)CC2C)c1 (centres undefined),9.2,-5.74,-2.16,0,?,0
CCn1c(COc2cccc(OC)c2)nnc1SCC(=O)Nc1cc(OC)ccc1OC,0,0,0,0,-,-
CCCn1c(=S)[nH]c2cc(C(=O)NCC3CCCO3)ccc2c1=O (centres undefined),0,0,0,-,-,-
Cc1c(C(=O)Nc2cccc(Cl)c2)oc2ccc(S(=O)(=O)N3CCC4(CC3)OCCO4)cc12,3.6,-,0,0,0,0
O=c1c2ccccc2c(/C=N/n2cnnc2)c(O)n1-c1ccccc1F,55,0,0,0,350,698
CC(=O)c1ccc(N2CCN(C(=O)C3CCC3)CC2)cc1,0,0,0,0,-,-
CN(C)S(=O)(=O)c1cccc(C(=O)OCC(=O)Nc2sccc2C(N)=O)c1,8.8,0,-3.3,0,?,-69
O=C(c1coc(=O)c2ccccc12)N1CCN(Cc2ccccc2)CC1,0,0,0,0,-,-
c1ccc(CCn2c(C3CC3)nc3ccccc32)cc1,-,0,-,0,-,-
O=C(Nc1ccc2c(c1)C(=O)N(c1ccccc1)C2=O)C1CCCO1 (centres undefined),-,-,-,0,-,-
O=C(O)CSc1nnc(CNc2ccccc2Cl)n1-c1ccccc1,84,0,3,0,?,0
COc1cc(-c2cn(S(=O)(=O)c3cccc4nsnc34)nc2N)cc(OC)c1OC,-,0,-,0,-,-
Nc1c(C(=O)c2ccccc2)oc2ccc(Br)cc12,-2.2,0,0,0,?,0
SMILES,M1 agonist,Cav32 inh,M1 antagonist,PTK2B oligo ant,M1 ag confirm,M4 agonist ctr
COc1ccc(Cl)c(NC(=O)NCCN2CCN(c3ccccc3)CC2)c1,2.3,0,0,0,-28,0
COc1cccc(=O)c2c(C)oc(C)c12,44,-,0,0,536,502
CC(=O)c1ccc(N2CCN(C(=O)COc3ccccc3F)CC2)c(F)c1,-,0,-,0,-,-
CCOC(=O)Nc1cc(C)ccc1OC,-,0,-,0,-,-
COc1ccc(CNc2oc(COc3ccccc3)nc2C#N)cc1,0,-,0,0,-,-
CNC(=O)c1cc2c(=O)n3cccc(C)c3nc2n1C,0,-,0,-,-,-
COc1cc2c(C#N)c(N3CCN(c4ccccc4OC)CC3)nc(N)c2c(N)n1,3.4,0,0,0,-27,0
